Shown are actives, neighbours in structure and some others; about 11% of the full set was active somewhere.
hNpr1 antagonist: human Npr1 receptor antagonism. P16066. actives 1.6% (n = 76,000). Potency, µM (top dose mostly 46.3 µM), usual class: inhibitors. AID 1347048. HEK293 hNpr1 GloSensor cGMP, ANP-stimulated luminescence; calls by dose curve; also: nearly all actives have a fitted effect of over 60% in size
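HEK293 cells stably expressing human Npr1 and cGMP GloSensor pGS-40F, loaded 2 h with 2% GloSensor reagent, given compound 30 min at room temperature. Luminescence read before and 20 min after 0.1 nM hNppA.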
NIH3T3 tox: kills NIH 3T3 cells | NIH 3T3 viability, CellTiter-Glo ATP luminescence, 48-72 h | Potency, µM (series often up to 96.7 µM), hits mostly inhibitors | actives 4.3% (n = 94,000) | AID 1345082; also: nearly all actives have a fitted effect of over 55% in size
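Cytotoxicity is measured as loss of cellular ATP: NIH 3T3 cells (400/well) are exposed to compound for 48 or 72 hr at 37 °C, then CellTiter-Glo luminescence is imaged after 10 min at room temperature.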
HEK cytotox: kills HEK 293 cells; HEK 293 viability, ATP luminescence (CellTiter-Glo), 48-72 h; Potency, µM (series often up to 115 µM), usual class: inhibitors; actives 6.6% (n = 94,000); AID 1345083; also: nearly all actives have a fitted effect of over 60% in size
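HEK 293 cells seeded at 250 cells/well were exposed to compound for 48 or 72 hr at 37 degree Celsius. Viability taken as ATP content by CellTiter-Glo luminescence.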
Luciferase inh: blocks purified firefly luciferase enzyme activity; P08659; purified P. pyralis luciferase, luminescence, biochemical; Potency, µM (top dose mostly 115 µM), most hits filed as inhibitors; actives 2.5% (n = 76,000); also: nearly all actives have a fitted effect of over 65% in size
Target sequence (P08659 whole entry, looked up): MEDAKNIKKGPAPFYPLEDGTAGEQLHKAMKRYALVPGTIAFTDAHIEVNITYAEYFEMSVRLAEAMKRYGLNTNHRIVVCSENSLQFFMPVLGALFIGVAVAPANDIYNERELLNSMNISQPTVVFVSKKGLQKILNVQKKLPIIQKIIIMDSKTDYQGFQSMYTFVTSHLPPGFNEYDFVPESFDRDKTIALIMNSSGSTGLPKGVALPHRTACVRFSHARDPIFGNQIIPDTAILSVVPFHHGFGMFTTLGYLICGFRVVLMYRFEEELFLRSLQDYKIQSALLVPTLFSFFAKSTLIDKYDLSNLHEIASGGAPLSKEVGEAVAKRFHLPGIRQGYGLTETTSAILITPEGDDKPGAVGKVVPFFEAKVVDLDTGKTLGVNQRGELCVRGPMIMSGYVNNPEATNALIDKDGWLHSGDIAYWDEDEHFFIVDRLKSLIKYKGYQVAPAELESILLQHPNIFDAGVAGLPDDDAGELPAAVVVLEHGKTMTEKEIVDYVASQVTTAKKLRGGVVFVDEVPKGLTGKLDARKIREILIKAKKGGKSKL
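Inhibitors were tested against purified firefly luciferase in a biochemical, low-substrate format (both substrates at 10uM) and luminescence measured with a CCD imager.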
NPR1 antag cnf: hNpr1 antagonism, confirmation assay | HEK293 hNpr1 cGMP GloSensor luminescence, ANP-stimulated | actives 76% (n = 1,400) | shares compounds with hNpr1 antagonist | Potency, µM (series often up to 57.6 µM), actives largely listed as inhibitors | AID 1347044; calls by dose curve; also: nearly all actives have a fitted effect of over 70% in size
Npr2 selectivity: hNpr2 antagonism, selectivity versus Npr1; Potency, µM (doses to about 57.6 µM), usual class: inhibitors; AID 1347046; shares compounds with hNpr1 antagonist; HEK293 hNpr2 GloSensor cGMP luminescence, CNP-stimulated; actives 67% (n = 1,400); calls by dose curve; also: nearly all actives have a fitted effect of over 70% in size
FLuc counter: counter-screen for Npr1 antagonists: firefly luciferase inhibitors | purified FLuc enzyme, luminescence, Km substrate | actives 0.7% (n = 1,400) | Potency, µM (top dose mostly 57.6 µM), hits mostly inhibitors | shares compounds with hNpr1 antagonist
GloSensor ctrl: counter-screen for Npr1 antagonists: GloSensor control cell line | AID 1347051 | actives 69% (n = 1,400) | HEK293 GloSensor cGMP, SNP-stimulated, luminescence | Potency, µM (highest dose often 57.6 µM), most hits filed as inhibitors | shares compounds with hNpr1 antagonist; calls by dose curve; also: nearly all actives have a fitted effect of over 70% in size
Each line names hits and unclear results; the compound was inactive in the other large screens (follow-up assays come after a bar, where shown). Unless noted, calls follow the shape of the dose curve; as a rule, active = well fitted curve in the direction sought with a large enough effect; inconclusive = small, poorly fitted or top-dose-only effect, or another doubt; inactive = no such curve, though single readings can be large; an effect the other way counts as inactive or inconclusive.

Cc1cc(Cn2cc3c4c(cccc42)[C@H](CC(C)C)N[C@H](C(=O)NCc2cncn2C)C3)no1	HEK cytotox inconclusive
CCOc1ccccc1NC(=O)[C@H]1CCC[C@H]1NC(=O)c1ccc(OC)cc1	HEK cytotox inconclusive
COc1ccc(N2CCN(C(=O)Nc3nc(C)ns3)CC2(C)C)cc1	hNpr1 antagonist 7.9µM, NIH3T3 tox inconclusive, HEK cytotox 10µM | NPR1 antag cnf 12µM | Npr2 selectivity 15µM | FLuc counter inactive | GloSensor ctrl 8.6µM
O=C(Nc1ccc(Cl)cc1)c1nc2c(o1)CCN(Cc1ccncc1)CC2	hNpr1 antagonist 1.3µM, NIH3T3 tox inconclusive, HEK cytotox inconclusive | NPR1 antag cnf 3.5µM | Npr2 selectivity 3.5µM | FLuc counter inactive | GloSensor ctrl 3.5µM
N#Cc1cccc(-c2cn3c(n2)N(C(=O)Cc2cccs2)CCC3)c1	none
CC(=O)N1CCN(C(=O)C2CCCN(Cc3cccc(-c4ccc(F)cc4F)c3)C2)CC1 (centres undefined)	HEK cytotox inconclusive (no result: hNpr1 antagonist, Luciferase inh)
C=CCOC(=O)C1=C(C)N=C2SC=C(CC(=O)NC3CC3)N2C1c1cccc(OC)c1OC (centres undefined)	none
Cc1ccccc1C(=O)N1CCN(C(=O)c2nc3cccnc3n(CCc3ccccc3)c2=O)CC1	HEK cytotox inconclusive (no result: hNpr1 antagonist, Luciferase inh)
COc1ccc(CN2CCOC[C@H]2c2ncc(-c3ccc(C)cc3)[nH]2)cc1	NIH3T3 tox 100µM, HEK cytotox inconclusive | NPR1 antag cnf inactive | Npr2 selectivity inconclusive | FLuc counter inactive | GloSensor ctrl inactive
CN(Cc1ccc(-c2ccccc2)cc1)C(=O)Nc1ccccc1	hNpr1 antagonist inconclusive, HEK cytotox inconclusive
O=C(NC1CCOCC1)c1ccc2c(c1)OCCN(c1cccc(OC(F)(F)F)c1)C2	hNpr1 antagonist inconclusive, NIH3T3 tox inconclusive, HEK cytotox 31.6µM | NPR1 antag cnf 39.6µM | Npr2 selectivity inconclusive | FLuc counter inactive | GloSensor ctrl 44.4µM
N#Cc1ccc(CN2CCC3(CC2)CC(c2cccc(C(F)(F)F)c2)=NO3)cc1	hNpr1 antagonist 8.9µM, NIH3T3 tox 28µM, HEK cytotox 32µM | NPR1 antag cnf inconclusive | Npr2 selectivity inconclusive | FLuc counter inactive | GloSensor ctrl inconclusive
O=C(Cc1ccc2c(c1)OCO2)N1CCNc2cnc(Nc3cccc(F)c3)nc2C1	hNpr1 antagonist 40µM, NIH3T3 tox inconclusive, HEK cytotox inconclusive | NPR1 antag cnf 35µM | Npr2 selectivity 35µM | FLuc counter inactive | GloSensor ctrl 35µM
CCS(=O)(=O)c1ccc2oc([C@H]3CCN(Cc4cccc(Cl)c4)C3)nc2c1	hNpr1 antagonist inconclusive, NIH3T3 tox inconclusive, HEK cytotox 44.7µM | NPR1 antag cnf 35.3µM | Npr2 selectivity 35.3µM | FLuc counter inactive | GloSensor ctrl inconclusive
CC1=C(C(=O)OC(C)C)C(c2ccc(Cl)cc2)N2C(CC(=O)N3CCCC3)=CSC2=N1 (centres undefined)	hNpr1 antagonist inconclusive, NIH3T3 tox inconclusive, HEK cytotox inconclusive | NPR1 antag cnf inactive | Npr2 selectivity inconclusive | FLuc counter inactive | GloSensor ctrl inactive
O=C1CC2(CCN(C(=O)C3CCCN3[S+](=O)([O-])c3cccs3)CC2)Oc2ccccc2N1 (centres undefined)	HEK cytotox inconclusive (no result: hNpr1 antagonist, Luciferase inh)
N#Cc1cccc(-c2ccnc(N[C@H]3CO[C@H]4[C@@H]3OC[C@H]4OC(=O)Nc3ccc(Oc4ccccc4)cc3)n2)c1	hNpr1 antagonist inconclusive, NIH3T3 tox inconclusive, HEK cytotox inconclusive | NPR1 antag cnf inconclusive | Npr2 selectivity inactive | FLuc counter inactive | GloSensor ctrl inconclusive
Cc1ccc(-n2ncc3c2CCCC3NC(=O)c2cc(C(C)C)no2)cc1C (centres undefined)	hNpr1 antagonist 14µM, NIH3T3 tox inconclusive, HEK cytotox inconclusive | NPR1 antag cnf 17µM | Npr2 selectivity 17µM | FLuc counter inactive | GloSensor ctrl 12µM
COc1cc2cc(CN3CCC(N(C)C)C3)c(-c3cccc(Cl)c3)nc2cc1OC (centres undefined)	NIH3T3 tox inconclusive, HEK cytotox inconclusive, Luciferase inh inconclusive
Cc1ccc(-c2noc([C@@H]3C[C@H](NC(=O)Nc4ccc(Cl)cc4)CN3C)n2)cc1	none
COCC(=O)Nc1cc(C2CCCC2)nn1C	none (no result: hNpr1 antagonist, Luciferase inh)
C=CCOC(=O)C1=C(C)N=C2SC=C(CC(=O)N3CCCC3)N2C1c1cc(OC)cc(OC)c1 (centres undefined)	hNpr1 antagonist 10µM, HEK cytotox inconclusive | NPR1 antag cnf 17µM | Npr2 selectivity 15µM | FLuc counter inactive | GloSensor ctrl inactive
CCc1cc(=O)n(CC(=O)N2CCN(c3ccc(OC)cc3)CC2)c(N2CCOCC2)n1	HEK cytotox inconclusive
COc1cncc(-c2cn(C)c(=O)n3cc(CNc4ccccc4)nc23)c1	NIH3T3 tox inconclusive, HEK cytotox inconclusive
N#Cc1ccc(NC(=S)N[C@H]2CO[C@H]3[C@@H]2OC[C@H]3OC(=O)Nc2ccccc2)cc1	hNpr1 antagonist 22µM, NIH3T3 tox inconclusive, HEK cytotox 35µM | NPR1 antag cnf 18µM | Npr2 selectivity 22µM | FLuc counter inactive | GloSensor ctrl 18µM
O=C1Nc2ccccc2CN(CC2CCCCC2)C12CCNC2 (centres undefined)	NIH3T3 tox 22µM, HEK cytotox 89µM (no result: hNpr1 antagonist, Luciferase inh) | NPR1 antag cnf inconclusive | Npr2 selectivity 14µM | FLuc counter inactive | GloSensor ctrl inactive
COc1ccc(N2CCN(c3nc(C(=O)NCc4ccc(C)cc4)cs3)CC2)cc1	hNpr1 antagonist 4.47µM, HEK cytotox 28.2µM | NPR1 antag cnf 7.69µM | Npr2 selectivity 10.9µM | FLuc counter inactive | GloSensor ctrl 8.62µM
CN(Cc1cccnc1)c1ccc2ncc(Nc3ccc(C(F)(F)F)cc3)n2n1	hNpr1 antagonist 25.1µM, NIH3T3 tox inconclusive, HEK cytotox 44.7µM | NPR1 antag cnf 22.2µM | Npr2 selectivity 31.4µM | FLuc counter inactive | GloSensor ctrl 22.2µM
COCCOC1CN(C2CCN(C(=O)c3ccc(C)s3)CC2)C12CCCCC2 (centres undefined)	none
COc1ccc(S(=O)(=O)N[C@H]2C[C@@H](c3nc(-c4ccc(OC(F)(F)F)cc4)no3)N(C)C2)cc1	hNpr1 antagonist 11.2µM, NIH3T3 tox inconclusive, HEK cytotox inconclusive | NPR1 antag cnf 21.7µM | Npr2 selectivity 21.7µM | FLuc counter inactive | GloSensor ctrl 17.2µM
COc1cccc(NC(=O)c2cnc3c(c2)N(C(=O)Cc2ccc(C(C)C)cc2)CCC3)c1	hNpr1 antagonist 11.2µM, NIH3T3 tox inconclusive, HEK cytotox 22.4µM | NPR1 antag cnf 19.3µM | Npr2 selectivity 19.3µM | FLuc counter inactive | GloSensor ctrl 17.2µM
